Screening results from PubChem.
This excerpt belongs to a sample that is enriched for hits.
nsP2pro inh – blocks chikungunya virus nsP2 protease peptide cleavage; FRET peptide cleavage, nsP2pro, fluorescence 1 h; Potency, µM (titrated, usually from 24.9 µM), hits mostly inhibitors; 31,000 tested, 1.1% active; AID 1964107; further: nearly all actives have a fitted effect of over 60% in size
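Enzyme 150 nM, substrate 2.5 uM (both final); Tris-HCl 10 mM pH 8.0 + 0.01% Tween 20; cpd up to 25 uM, 7 pts; 15 min preinc., 1 h RT; fluorescence ex 525/em 598.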
CHIKV nsP2 cell – inhibits CHIKV nsP2 protease in cells. shares compounds with nsP2pro inh. cell-based CHIKV nsP2 protease reporter assay. Potency, µM (series often up to 51.1 µM), usual class: inhibitors. 450 tested, 10% active. AID 1964100; further: nearly all actives have a fitted effect of over 70% in size
Target sequence (Q8JUX6 220-798 limits assumed): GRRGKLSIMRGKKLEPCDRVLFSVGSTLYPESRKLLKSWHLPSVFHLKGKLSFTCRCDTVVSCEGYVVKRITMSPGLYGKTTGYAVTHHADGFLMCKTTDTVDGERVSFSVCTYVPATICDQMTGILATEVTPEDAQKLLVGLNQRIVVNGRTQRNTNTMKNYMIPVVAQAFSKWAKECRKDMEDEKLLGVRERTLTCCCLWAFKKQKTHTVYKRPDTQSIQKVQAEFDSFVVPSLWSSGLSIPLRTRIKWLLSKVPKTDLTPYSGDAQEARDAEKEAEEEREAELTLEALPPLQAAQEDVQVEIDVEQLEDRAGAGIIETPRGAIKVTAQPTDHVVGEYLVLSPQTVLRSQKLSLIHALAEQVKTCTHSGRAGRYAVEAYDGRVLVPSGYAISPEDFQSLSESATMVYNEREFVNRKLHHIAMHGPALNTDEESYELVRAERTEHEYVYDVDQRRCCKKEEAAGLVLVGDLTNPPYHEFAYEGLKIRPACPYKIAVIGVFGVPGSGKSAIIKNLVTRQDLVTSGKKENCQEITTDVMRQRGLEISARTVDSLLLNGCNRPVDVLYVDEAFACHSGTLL
NSP2 full ctr – inhibits full-length CHIKV NSP2 enzyme; shares compounds with nsP2pro inh; Full-length CHIKV NSP2 protease enzymatic counterscreen; Potency, µM (series often up to 50.7 µM), most hits filed as inhibitors; 410 tested, 39% active; AID 1964101; further: nearly all actives have a fitted effect of over 65% in size
Furin counterscr – inhibits human furin in a CHIKV nsP2 protease selectivity counterscreen | shares compounds with nsP2pro inh | Recombinant human furin enzymatic counterscreen, fluorogenic substrate | Potency, µM (highest dose often 50.6 µM), usual class: inhibitors | 410 tested, 6% active
NS23 peptide cs – selectivity test for CHIKV nsP2 protease inhibitors: endogenous NS2/3 peptide | Purified CHIKV nsP2 protease, endogenous NS2/3 peptide cleavage | Potency, µM (doses to about 51 µM), usual class: inhibitors | shares compounds with nsP2pro inh | 410 tested, 34% active; further: nearly all actives have a fitted effect of over 55% in size
Papain counter – papain protease inhibition, counterscreen for nsP2pro inhibitors; shares compounds with nsP2pro inh; Potency, µM (top dose mostly 51 µM), actives largely listed as inhibitors; 410 tested, 5% active; purified papain protease activity, enzymatic inhibition; AID 1964104
nsP2pro conf qHTS – confirmation of CHIKV nsP2 protease inhibitors; AID 1964105; 410 tested, 43% active; shares compounds with nsP2pro inh; CHIKV nsP2 protease enzymatic activity, qHTS; Potency, µM (titrated, usually from 25.5 µM), most hits filed as inhibitors; further: nearly all actives have a fitted effect of over 75% in size
HCV NS3 counter – inhibits HCV NS3/4A protease in an nsP2pro selectivity counterscreen; shares compounds with nsP2pro inh; HCV NS3/4A protease biochemical counterscreen; Potency, µM (top dose mostly 50.9 µM), actives largely listed as inhibitors; 410 tested, 20% active; AID 1964106; further: nearly all actives have a fitted effect of over 55% in size
Numbers stand for hits; - = inactive; ? = inconclusive; ! = repeats disagree. The call rests on the fitted dose curve.

SMILES	nsP2pro inh	others
COc1cc(C(=O)N[C@@H]2[C@@H](c3ccccc3)[C@@H](CO)N3CCCC[C@H]23)cc(OC)c1OC	-
O=S(=O)(Nc1cccc2ccccc12)c1ccc(NCc2cccc(Cl)c2O)cc1	-
CC(=O)Nc1ccc(CN2CC(Oc3ccc4c(c3)OCO4)C2)cc1	-
Cc1ccsc1CN1CCc2[nH]nc(C(=O)N(C)C)c2C1	-
Cc1cccc(N2CCN(C(c3ccccc3)c3nnc(-c4ccccc4F)o3)CC2)c1C (stereo not given)	-
C=C1C(=O)O[C@@H]2C3C(=C(C)[C@@H](O)[C@@H](OC(=O)/C(=C/C)COC(C)=O)[C@@H]12)C(=O)[C@H]1O[C@@]31C (stereo not given in full)	2.2µM	CHIKV nsP2 cell=?;NSP2 full ctr=7.1µM;Furin counterscr=-;NS23 peptide cs=3.2µM;Papain counter=-;nsP2pro conf qHTS=2.2µM;HCV NS3 counter=-
CC(=O)O[C@@H]1CC[C@@]2(C)C(CC[C@]3(C)C2[C@H](O)C=C2[C@H]4[C@@H](C)[C@H](C)CC[C@]4(C)CC[C@]23C)[C@@]1(C)C(=O)O (stereo not given in full)	-
COc1ccccc1OC1(C(=O)O)CCN(c2ncnc(C)c2C)CC1	-
C=C1CC23CC1CCC2C12OC(=O)C(C)(C(O)CC1O)C2C3C(=O)O (stereo not given)	?	CHIKV nsP2 cell=-;NSP2 full ctr=-;Furin counterscr=-;NS23 peptide cs=-;Papain counter=-;nsP2pro conf qHTS=-;HCV NS3 counter=-
O=c1oc2c3c(ccc2c2ccccc12)OCN(Cc1ccc(Cl)cc1)C3	?	CHIKV nsP2 cell=-;NSP2 full ctr=?;Furin counterscr=?;NS23 peptide cs=?;Papain counter=-;nsP2pro conf qHTS=4.5µM;HCV NS3 counter=-
Cn1nc(-c2ccc(C(F)(F)F)cc2)nc2c(=O)n(C)c(=O)nc1-2	-
CC(=O)O[C@@H]1CC2C(C)(C)C(=O)C=C[C@]2(C)C2CC[C@@]3(C)[C@H](c4ccoc4)OC(=O)[C@H]4O[C@]43[C@@]21C (stereo not given in full)	?	CHIKV nsP2 cell=-;NSP2 full ctr=?;Furin counterscr=-;NS23 peptide cs=-;Papain counter=?;nsP2pro conf qHTS=?;HCV NS3 counter=-
Nc1cc(NC(=O)Nc2nnc(-c3ccncc3)s2)ccc1Cl	-
CCCNC(=O)N1CCC2(CC1)N(c1ccccc1)C(=O)CS2=O (stereo not given)	-
CC1(C)SCCN(S(=O)(=O)c2ccc(Oc3ccncc3)cc2)[C@H]1C(=O)NO	-
COC(=O)c1nc(C(F)(F)F)n2c1CN(C(=O)C[C@H](N)Cc1cc(F)c(F)cc1F)CC2	-
CCc1ncc2c(N3CC4CCC(C3)N4CC(F)(F)F)nc3ccccc3n12	-
COc1cc(/C=C/C(=O)OC2CC(OC(C)=O)C(OC(C)=O)C3C2CCC2C(=O)OC(c4ccoc4)CC23C)ccc1O[C@@H]1O[C@H](CO)[C@@H](O)[C@H](O)[C@H]1O (stereo not given in full)	-
CC1=C(C(=O)Nc2ccccc2)C(c2ccccc2Cl)N=C(Nc2nc3ccccc3o2)N1 (stereo not given)	-
C[C@H](C(=O)N1Cc2ccccc2CC2(CCN(Cc3ccncc3)C2)C1)c1ccccc1 (stereo not given in full)	-
CCCS(=O)(=O)Nc1ccc(=O)n2c1[C@@H]1C[C@@H](CN(C(=O)c3ccc(OC)cc3)C1)C2	-
Cc1ccc(SCC(=O)Nc2cccc(-c3nc4cc(Cl)ccc4o3)c2C)cc1	-
CN1CCc2cc3c(cc2C1C1OC(=O)c2c1ccc1c2OCO1)OCO3 (stereo not given)	-
O=C(Cc1cccc(Cl)c1)NCCNC(=O)c1cccc(-c2ccsc2)c1	-
COc1ccc(-n2nc(C(=O)O)c(=O)n(C)c2=O)cc1	-
Cc1ccc(CNC(=O)c2nc(SCc3ccccc3F)ncc2Cl)cc1	11µM	CHIKV nsP2 cell=-;NSP2 full ctr=-;Furin counterscr=-;NS23 peptide cs=-;Papain counter=-;nsP2pro conf qHTS=-;HCV NS3 counter=-
Oc1cc2c(cc1CN1CCN(c3ncccn3)CC1)OCO2	10µM	CHIKV nsP2 cell=-;NSP2 full ctr=?;Furin counterscr=-;NS23 peptide cs=16µM;Papain counter=-;nsP2pro conf qHTS=7.1µM;HCV NS3 counter=?
COc1cccc(-c2cccc(CN3CCCC3C(=O)N3CCCCC3)c2)c1 (stereo not given)	-
